High-throughput results: PubChem, SRMLSC
In the library only some 6.5% were active in any assay of this set; here they are far more common.
Spn DPM-DC inh: S. pneumoniae DPM-DC inhibitors, primary screen, biochemical, PK/LDH-coupled NADH fluorescence; diphosphomevalonate decarboxylase (Streptococcus pneumoniae D39); purified DPM-DC; calls only at 10 µM; 0.49% of 65,000 active; AID 556, 2006;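 active means the 320 compounds with the highest percent inhibition in the single-dose primary screen, excluding strongly autofluorescent ones, cut at about 32% in these data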;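 further: kinetic rate of NADH fluorescence loss reporting ADP formed by the decarboxylase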
PMK inhibit: S. pneumoniae PMK inhibitors, primary screen, biochemical, mevalonate pathway, pilot trial included. phosphomevalonate kinase (Streptococcus pneumoniae D39). purified PMK, PK/LDH-coupled NADH absorbance 340 nm. inhibition, % at 10 µM. 0.49% of 65,000 active. AID 539, 2006;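 active means top-ranked compounds by inhibition in the single 10 µM screen, taking a fixed number of the strongest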;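 further: 0% = full reaction with DMSO carrier and 100% = background rate without enzyme reaction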
Fluor 339 460: intrinsic fluorescence of library compounds, ex339/em460 – biochemical, MLSMR library, data from DPM-DC assay, artefact control, profiling panel | compound autofluorescence, ex339/em460 nm, NADH buffer; active compounds read high; 1 = no-compound wells, NADH background | fluorescence fold increase at 10 µM | 5.5% of 65,000 active;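 active means at 10 µM, mean starting fluorescence two-fold or more over control wells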;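 further: signal is the first read of a kinetic run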
Spn MK inh: S. pneumoniae MK inhibitors, primary screen, biochemical, PK/LDH-coupled NADH absorbance; mevalonate kinase [Streptococcus pneumoniae D39]; purified MK, PK/LDH-coupled NADH absorbance 340 nm; inhibition, % at 10 µM; 0.48% of 65,000 active; AID 555, 2006;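 active means ranked among the strongest by inhibition in the single 10 µM screen, a fixed top-ranked set picked for dose follow-up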
NADH coupling: inhibitors of PK/LDH coupling enzymes, profiling panel, artefact control, biochemical, MLSMR library. IC50, µM (doses to about 10 µM), for inactives: at the highest dose inhibition. coupled PK/LDH NADH assays, four targets. 0.02% of 65,000 active. AID 774, 2007;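 active means single-dose screening hits from any of four coupled enzyme assays that gave an IC50 when retested across doses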;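 further: the DPM-DC format reads NADH fluorescence rather than 340 nm absorbance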
A340 absorber: compound light absorbance at 340 nm, profiling panel, artefact control, biochemical, MLSMR library, data from PS, PMK, MK assays | 65,000 tested, under 10 active | fold change at 10 µM | compound absorbance at 340 nm, fold over control | AID 708, 2007;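 active means at 10 µM dose, initial 340 nm absorbance at least 2 fold that of control wells; inactive means change under 2 fold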;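 further: initial absorbance extrapolated from kinetic A340 decline of NADH oxidation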
* marks the source's active call; other numbers are inactive results.

`CC(Oc1ccc(Cl)cc1Cl)C(=O)Nc1ncccn1` (centres undefined) gave Spn DPM-DC inh inactive, PMK inhibit 4, Fluor 339 460 1.1, Spn MK inh 8, NADH coupling 2% and A340 absorber 1.
For CC(C)OC(=O)C1C(=O)CC(C)(O)C(C(=O)OC(C)C)C1c1cccnc1 (centres undefined) the results were Spn DPM-DC inh inactive, PMK inhibit 27*, Fluor 339 460 1.1, Spn MK inh 0, NADH coupling 9% and A340 absorber 1.
For Nc1c(C(=O)NCC2CCCO2)c2nc3ccccc3nc2n1/N=C/c1ccncc1 (centres undefined) the results were Spn DPM-DC inh inactive, PMK inhibit 9, Fluor 339 460 1.1, Spn MK inh 1, NADH coupling 3% and A340 absorber 1.1.
For COc1ccc2[nH]cc(C3N4CC5(C)CN3CC(C)(C4)C5=O)c2c1 (centres undefined) the results were Spn DPM-DC inh inactive, PMK inhibit 13, Fluor 339 460 1.1, Spn MK inh 48*, NADH coupling 20% and A340 absorber 1.
Screening COc1ccc2[nH]c3nc(SCc4nnc(-c5ccc(C)cc5)o4)nnc3c2c1 returned Spn DPM-DC inh inactive, PMK inhibit 16, Fluor 339 460 1.1, Spn MK inh 13, NADH coupling 10% and A340 absorber 1.1.
Screening CCC(c1nnnn1Cc1ccc(F)cc1)N(CCCO)Cc1cc2cc3c(cc2[nH]c1=O)OCO3 (centres undefined) returned Spn DPM-DC inh inactive, PMK inhibit 8, Fluor 339 460 2.2*, Spn MK inh 1, NADH coupling 5% and A340 absorber 1.1.
For CC(C)C(=O)Nc1ccc(-c2nc3cccnc3o2)cc1 the results were PMK inhibit 12, Fluor 339 460 2.5*, Spn MK inh 7, NADH coupling 4% and A340 absorber 1.1.
For CC(C)CCNC(=O)COc1ccc2c3c(c(=O)oc2c1)CCC3 the results were Spn DPM-DC inh inactive, PMK inhibit 18, Fluor 339 460 3.1*, Spn MK inh 6, NADH coupling 15% and A340 absorber 1.1.
Screening Cc1cc(C)c2c(n1)nn1c(NCCCN3CCOCC3)cc(C)nc21 returned PMK inhibit 5, Fluor 339 460 3*, Spn MK inh 4, NADH coupling 3% and A340 absorber 1.
For COCc1nc(-c2ccc(-c3ccc(C)cc3)nc2OC)no1 the results were Spn DPM-DC inh inactive, PMK inhibit 14, Fluor 339 460 1.9, Spn MK inh 0, NADH coupling 7% and A340 absorber 1.
COc1ccc2c(c1)CCc1c(C(=O)N3CCCCCC3)noc1-2 was read as Spn DPM-DC inh inactive, PMK inhibit 16, Fluor 339 460 1.1, Spn MK inh 0, NADH coupling 5% and A340 absorber 1.
Screening Cn1nnc2cc(C(=O)N3CCC(c4ccccc4)C3)ccc21 (centres undefined) returned Spn DPM-DC inh inactive, PMK inhibit 5, Fluor 339 460 1.1, Spn MK inh 2, NADH coupling 2% and A340 absorber 1.
CC(O)c1nc2ccccc2n1Cc1nnc(-c2ccc(Cl)cc2)o1 (centres undefined) was read as Spn DPM-DC inh inactive, PMK inhibit 16, Fluor 339 460 1.1, Spn MK inh 0, NADH coupling 5% and A340 absorber 1.
For COC(=O)Cc1c(C)c2c(OCc3nn[nH]n3)cc(C)cc2oc1=O the results were PMK inhibit 0, Fluor 339 460 3.8*, Spn MK inh 0, NADH coupling 0% and A340 absorber 1.1.
`CCOC(=O)CSc1nc2ccsc2c(=O)n1C1CCN(C(=O)OCC)CC1` gave Spn DPM-DC inh inactive, PMK inhibit 14, Fluor 339 460 1.1, Spn MK inh 1, NADH coupling 5% and A340 absorber 1.
Screening COc1ccc(C(=O)N2CCCC(c3nc(-c4cccs4)no3)C2)cc1 (centres undefined) returned Spn DPM-DC inh inactive, PMK inhibit 9, Fluor 339 460 1.1, Spn MK inh 27, NADH coupling 12% and A340 absorber 0.96.
Screening O=C(c1cccs1)c1cn(CC(=O)N2CCc3ccccc3C2)c2ccccc12 returned Spn DPM-DC inh inactive, PMK inhibit 0, Fluor 339 460 1, Spn MK inh 6, NADH coupling 4% and A340 absorber 1.
For Cc1cc(NC(=O)c2cc(S(=O)(=O)N3CCCCC3)ccc2C)n(-c2ccccn2)n1 the results were Spn DPM-DC inh inactive, PMK inhibit 0, Fluor 339 460 1.1, Spn MK inh 0, NADH coupling 0% and A340 absorber 1.
Screening COc1ccc(-c2ccc(-c3noc(-c4ccccc4C)n3)c(OC)n2)cc1 returned PMK inhibit 3, Fluor 339 460 3.8*, Spn MK inh 0, NADH coupling 2% and A340 absorber 1.2.
`OC1CN=C2CCCc3c2n(c2ccc(Cl)cc32)C1` (centres undefined) gave PMK inhibit 6, Fluor 339 460 3.8*, Spn MK inh 12, NADH coupling 9% and A340 absorber 1.4.
For CC(=O)N1CCc2cc3nc(C)cc(C)c3cc21 the results were PMK inhibit 15, Fluor 339 460 4.1*, Spn MK inh 3, NADH coupling 9% and A340 absorber 1.1.
Screening O=C(c1ccco1)N1CCN(CC(O)COc2ccc3oc4ccccc4c3c2)CC1 (centres undefined) returned Spn DPM-DC inh inactive, PMK inhibit 12, Fluor 339 460 1, Spn MK inh 3, NADH coupling 5% and A340 absorber 0.98.
`CSc1ccc(C2Nc3ccccc3-c3cc(C)nn32)cc1` (centres undefined) gave Spn DPM-DC inh inactive, PMK inhibit 7, Fluor 339 460 2*, Spn MK inh 8, NADH coupling 6% and A340 absorber 0.98.
For Cc1ccc2cc(C#N)c(N3CCCN(C(=O)C4CCCO4)CC3)nc2c1 (centres undefined) the results were Spn DPM-DC inh inactive, PMK inhibit 15, Fluor 339 460 2.3*, Spn MK inh 0, NADH coupling 9% and A340 absorber 1.
For COc1ccc(Oc2c(C)oc3c(CN(C)C)c(O)ccc3c2=O)cc1 the results were PMK inhibit 8, Fluor 339 460 3.9*, Spn MK inh 2, NADH coupling 5% and A340 absorber 1.2.
Screening COc1ccc(CN2CCN(c3ccccn3)CC2)c(OC)c1 returned Spn DPM-DC inh inactive, PMK inhibit 23, Fluor 339 460 1.1, Spn MK inh 36, NADH coupling 20% and A340 absorber 1.
